# Many of the other results were omitted from the sample, so hits are more common in it than they were.
# GIRK2 act – Activates human GIRK2-containing potassium channels; activation (% efficacy), % for hits at 37.5 µM; AID 1259324; HEK293 GIRK2/NPY4 cells, thallium flux fluorescence; P48051; 34,000 tested, under 10 active;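 active = primary screen hit, no activity in plain HEK293 cells, and in GIRK2-only cells above 5% efficacy rising with concentration; inactive = the rest, including fluorescent compounds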;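 note: efficacy is normalized control-subtracted fluorescence 15 s after thallium addition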
# Target sequence (P48051 whole entry, looked up): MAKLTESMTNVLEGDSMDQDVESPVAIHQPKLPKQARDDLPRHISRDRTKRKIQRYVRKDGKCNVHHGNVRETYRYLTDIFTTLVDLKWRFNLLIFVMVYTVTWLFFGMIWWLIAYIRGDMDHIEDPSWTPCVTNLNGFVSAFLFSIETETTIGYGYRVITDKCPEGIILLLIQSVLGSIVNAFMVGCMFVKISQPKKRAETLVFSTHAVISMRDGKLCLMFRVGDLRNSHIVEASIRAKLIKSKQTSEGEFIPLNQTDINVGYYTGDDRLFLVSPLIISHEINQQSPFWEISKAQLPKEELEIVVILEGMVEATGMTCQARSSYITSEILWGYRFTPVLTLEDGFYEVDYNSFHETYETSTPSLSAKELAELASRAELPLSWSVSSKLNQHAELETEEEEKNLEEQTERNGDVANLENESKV
# GluA2 TARP mod – GluA2-stargazin AMPA receptor complex modulation | O88602+P19491 | HEK293 GluA2+stargazin, membrane potential dye (FDSS), glutamate EC50; hits were called plate by plate, in both directions | calls only at 30 µM | 3.5% of 40,000 active | AID 1259245;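 active = any of four per-well response measures lying three or more SD from its plate-wide compound average, in either direction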
# * = called active by the depositor; i = inactive; x = no result given; + = active, no number; ! = not active in a repeat; [ ] = another dose, or the depositor's remark.
SMILES,GIRK2 act,GluA2 TARP mod
COC(=O)c1c(NC(=O)c2ccno2)sc2c1CCN(Cc1ccccc1)C2,i,x
Cc1nc2ccc3nc(NC(=O)c4c(C)cnn4C)sc3c2s1,i,x
O=S(=O)(NCCOc1ccc(-c2ccc(F)cc2)nn1)c1ccc(Br)cc1,i,+
CCCNC(=O)CCCCn1c(=O)c2ccccc2n(CC(=O)NCc2ccc(F)cc2)c1=O,i,+
CCOC(=O)c1ccc(N2C(=S)N(c3ccccc3)C3CS(=O)(=O)CC32)cc1 (centres undefined),i,i
C=CCN1CC(c2nc3ccccc3n2Cc2cccc(C)c2)CC1=O (centres undefined),x,+
O=C(Nc1ccccc1[N+](=O)[O-])C1CCCN(c2ccc(-c3ccccc3)nn2)C1 (centres undefined),i,+
O=C(NC(=S)Nc1ccc(S(=O)(=O)NC2CCCCC2)cc1)c1cccs1,x,+
COc1ccc(-c2cc(CC(=O)N3CCOCC3)no2)cc1,i,i
Cc1ccc(C(CNC(=O)Cc2cccc3ccccc23)N(C)C)cc1 (centres undefined),i,+
CCC(=O)N1CCN(c2ccc(N3CCOCC3)nn2)CC1,i,i
COc1ccc(C2NC(=O)NC(C)=C2C(=O)OCc2ccccc2)c(OC)c1 (centres undefined),x,+
O=C(CCc1ccccc1)NCCC(O)c1ccccc1 (centres undefined),i,+
COc1ccccc1OCC(O)CN1CC(C)CC(C)C1 (centres undefined),i,i
Cn1c(=O)c2c(SCC(N)=O)ccnc2n(C)c1=O,x,+
O=C(NCC1CCN(C(=O)c2ccccc2F)CC1)Nc1ccccc1Cl,i,i
Cc1cc(C(=O)Nc2ncc(Cc3ccccc3)s2)c(C)o1,x,i
Cc1cc(C(=O)N2CCOCC2)nn1CC(=O)Nc1ccc(C(F)(F)F)cc1,i,i
COC(CNc1nc(=S)[nH]c2ccccc12)OC,i,i
O=S(=O)(NCCOc1ccc(-c2ccc(F)cc2)nn1)c1ccccc1Cl,i,i
O=C(c1cc2ccccc2o1)N1CCC(CNS(=O)(=O)c2ccc3c(c2)OCCO3)CC1,i,i
CCCCSc1ccnc2c1c(=O)n(C)c(=O)n2C,x,+
O=C(CCc1csc(NS(=O)(=O)c2ccccc2)n1)Nc1nc2ccccc2s1,i,i
COC(=O)c1ccccc1NC(=O)Cn1cc(-c2ccccc2)c(N2CCOCC2)n1,i,+
CN1CCC(CNC(=O)C(=O)NC2CCCC2)CC1,i,i
SMILES,GIRK2 act,GluA2 TARP mod
COc1ccc(C(CNC(=O)C(=O)NC2CCCC2)N2CCOCC2)cc1 (centres undefined),i,i
COc1ccc(C(=O)Nc2cc(C3CC3)nn2-c2nc(C(C)C)cc(=O)[nH]2)cc1OC,i,+
C/C=C/C(=O)Nn1cnc2c(cnn2-c2ccccc2)c1=O,i,i
CC(C)(C)c1cc(NC(=O)CCSc2ccccc2)n(CCO)n1,i,+
O=C(NCCc1ccccc1)N1CCC(c2nnc(C3CC3)o2)CC1,x,i
COc1ccccc1CNC(=O)C(=O)NCC(O)c1ccsc1 (centres undefined),i,i
COc1ccccc1-c1nnc(NC(=O)c2ccccc2)o1,x,i
CCn1nc(C(=O)N=c2sc3cc(OC)ccc3n2CCSC)cc1C,i,x
Cn1c(=O)c2ccc(C(=O)NC3CCCCC3)cc2n2c(SCC(N)=O)nnc12,i,+
O=C(NCC(c1ccc(F)cc1)N1CCOCC1)NC1CCCCC1 (centres undefined),x,i
CC(=O)OC(Cn1nc(C)cc1C)Cn1c2ccccc2c2ccccc21 (centres undefined),i,i
COc1ccc(Br)cc1S(=O)(=O)NCCn1nc(-c2ccccc2)ccc1=O,x,i
Cc1cc(C)c(S(=O)(=O)NCC2CCN(C3CCCC3)CC2)cc1C,i,i
Cc1cc(=O)oc2cc(OCC(=O)c3ccc(Cl)c(Cl)c3)ccc12,x,i
CN(C)c1nc2c(c(=O)n(C)c(=O)n2C)n1CCCOc1ccccc1,i,i
CCSc1ccccc1C(=O)N1CCN(c2ncnc3c2nnn3-c2ccc(OC)cc2)CC1,x,+
COc1ccc(S(=O)(=O)NCC2CCN(Cc3cccs3)CC2)cc1F,i,x
COc1cccc(COc2coc(C(=O)Nc3nc4ccc(Cl)cc4s3)cc2=O)c1,i,i
COc1ccc(S(=O)(=O)CCC(=O)Nc2nc3cc(OC)c(OC)cc3s2)cc1,i,i
OC(COc1ccc(-c2ccccc2)cc1)CN1CCN(c2ccccn2)CC1 (centres undefined),x,i
CC(C)c1ccc(NC(=O)c2sccc2N(C)S(=O)(=O)c2ccccc2)cc1,i,+!
O=S(=O)(NCC(O)c1ccc(C(F)(F)F)cc1)c1ccc(Br)s1 (centres undefined),x,+
CCCCN1CC(c2nc3ccccc3n2CCOc2cccc(OC)c2)CC1=O (centres undefined),x,i
O=C(Cc1cc(-c2ccc3c(c2)OCO3)on1)Nc1ccc(C(F)(F)F)cc1,i,i
C=C(C)Cn1c(N/N=C/c2cccc(OC)c2O)nc2c1c(=O)n(C)c(=O)n2C,x,i
SMILES,GIRK2 act,GluA2 TARP mod
CCOC(=O)c1c(SCC(=O)Nc2ccc(C(C)=O)cc2)nc(=O)[nH]c1C,i,i
Cn1cccc1CN(C1CC1)S(=O)(=O)Cc1ccccc1Cl,i,x
CCc1ccc(OCC(=O)NCCC2=CCCCC2)cc1,i,+
Cc1c(Cl)cccc1S(=O)(=O)NCC(O)(c1ccccc1)C(F)(F)F (centres undefined),i,+
O=C(CCCCn1c(=O)c2ccccc2n(CC(=O)NC2CCCCC2)c1=O)NC1CCCCC1,i,+
COc1ccc(Cl)cc1NC(=O)C(=O)NCC(O)(c1cccs1)C1CC1 (centres undefined),i,i
CCc1ccc(NCc2cc3ccc(OC)cc3n(CC(=O)Nc3ccc(OC)cc3)c2=O)cc1,i,+
Cc1ccc(S(=O)(=O)/C(C#N)=C/N2CCN(Cc3ccccc3)CC2)cc1C,i,+
CCc1ccc(Oc2cc(N3CCC(C(=O)NCc4cccc(Cl)c4)CC3)ncn2)cc1,i,i
NC(=O)Cc1csc(NC(=O)COc2ccc3c(c2)C(=O)CC3)n1,i,+
CCOc1ccccc1C(=O)N1CCN(c2ncnc3c2nnn3-c2ccc(OC)cc2)CC1,x,+
COCc1nc2ccccc2n1CC(O)COc1ccc(Cl)c(C)c1 (centres undefined),i,i
O=c1nc(SCc2ccc([N+](=O)[O-])cc2)c2c(n1CC1CCCO1)CCC2 (centres undefined),i,i
CCCN1C(=O)NC2(CCN(C(=O)Nc3ccc(F)cc3)CC2)C1=O,i,x
O=C(CCCS(=O)(=O)c1ccc(F)cc1)Nc1nc2c(Cl)cccc2s1,x,i
Cc1cc(S(=O)(=O)NCCn2nc(-c3ccccc3)ccc2=O)ccc1F,x,i
CN(C)c1ccc(/C=C2\SC(=S)N(c3ccc(O)cc3)C2=O)cc1,x,+
COc1ccc2sc(N(CCN3CCOCC3)C(=O)c3ccc4c(c3)OCCO4)nc2c1,i,i
COc1cc(C(C)=O)ccc1OCC(=O)Nc1ccc(-c2cn3ccsc3n2)cc1,i,i

# Source: PubChem
